The list shows a part of the results. Where a call stands in place of a potency, no number is given. Records with an inconclusive call do not appear. Active and inactive are the calls of the source. Calls follow the shape of the full dose curve.
These compounds were tested against Microtubule-associated protein tau (Homo sapiens) (UniProt P10636) (assay: Tau ThS binding assay). Settings: recombinant tau filaments, Thioflavin S fluorescence displacement.
Sequence of Microtubule-associated protein tau (Homo sapiens) (P10636 whole entry, looked up): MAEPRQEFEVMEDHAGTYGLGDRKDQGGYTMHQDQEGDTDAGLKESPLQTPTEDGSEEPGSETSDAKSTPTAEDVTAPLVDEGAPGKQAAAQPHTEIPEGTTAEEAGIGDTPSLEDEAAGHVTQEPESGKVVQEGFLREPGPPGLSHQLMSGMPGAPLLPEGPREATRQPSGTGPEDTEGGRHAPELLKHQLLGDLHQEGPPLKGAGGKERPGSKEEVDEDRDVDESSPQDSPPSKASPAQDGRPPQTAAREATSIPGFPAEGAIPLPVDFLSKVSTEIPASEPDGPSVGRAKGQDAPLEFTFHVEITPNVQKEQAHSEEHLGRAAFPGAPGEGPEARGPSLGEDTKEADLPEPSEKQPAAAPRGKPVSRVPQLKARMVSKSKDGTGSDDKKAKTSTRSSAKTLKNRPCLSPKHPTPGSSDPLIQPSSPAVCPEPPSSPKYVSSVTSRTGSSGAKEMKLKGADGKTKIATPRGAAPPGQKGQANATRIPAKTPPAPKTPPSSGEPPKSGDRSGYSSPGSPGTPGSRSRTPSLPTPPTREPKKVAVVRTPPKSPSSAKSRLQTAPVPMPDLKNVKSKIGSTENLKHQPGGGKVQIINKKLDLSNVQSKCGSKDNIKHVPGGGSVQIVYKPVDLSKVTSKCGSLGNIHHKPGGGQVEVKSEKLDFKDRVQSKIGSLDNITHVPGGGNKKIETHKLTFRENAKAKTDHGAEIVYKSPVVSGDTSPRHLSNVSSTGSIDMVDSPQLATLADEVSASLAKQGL
From the text: NIH Molecular Libraries Screening Centers Network [MLSCN] NIH Chemical Genomics Center [NCGC] MLSCN Grant: 1 X01 MH079825-01 Assay Provider: Jeffrey A. Kuret, Ohio State University NCGC Assay Overview: This assay is a confirmation study for the qHTS Assay for Tau Filament Binding (PubChem AID 596). Tau monomers form filaments in vitro in the presence of arachidonic acid. The dye Thioflavine S (ThS) binds to tau filaments and upon binding, increases in fluorescence several fold. Small molecules that displace ThS binding or prevent filament binding are identified by a reduction in ThS fluorescence.
NCGC Assay Protocol Summary The assay was performed in 96-well round bottom opaque plates (VWR, West Chester, PA) in 100 uL final volume. Recombinant His6-htau40 was diluted to 5 uM in assembly buffer (10 mM HEPES, pH 7.4, 100 mM NaCl, 5 mM dithiothreitol) containing 50 uM arachidonic acid inducer. ThS probe was then added to a final concentration of 10 uM with test compounds assayed at nine 3-fold dilutions beginning at 10 uM final concentration. Each compound was tested at least twice in separate assays. Controls without protein or without compound were included on each plate. […] Fluorescence (ex = 440 nm; em = 485 nm) was measured after brief shaking (10 s) in a FlexStation plate reader (Molecular Devices, Sunnyvale, CA) operated at sensitivity 10, automatic PMT. […]
With `O=C(CCCCn1c(=O)[nH]c2ccccc2c1=O)NCc1ccc2c(c1)OCO2` the outcome was “inactive”.
For `Oc1ccc(O)c2c(O)cccc12`, the Potency was 4.97 µM (active).

Source: PubChem BioAssay AID911 (National Center for Advancing Translational Sciences (NCATS), 2007)
